Source: PubChem BioAssay (NCI)
Several values for one entry are separate records, joined by “and”; a condition that tells them apart may be missing. Equal values may be shown once. This is part of a sample that, as a whole, favours compounds with a hit. Of some 79,000 tested, about 15% had one in any assay. Some structures have more than one record in an assay (separate samples or runs), and their calls can disagree. Activity calls are given as the source filed them. Cut-off read from the data, not from the text of the source: active = growth inhibition above about 70%; inactive = the rest.

Tests used:
[1] = NCI Yeast Anticancer Drug Screen. Data for the rad52 strain (AID 147);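 note: 0% = growth of vehicle-treated control cultures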; conditions: S. cerevisiae rad52 mutant growth inhibition, stronger effect = higher value
Procedure, shortened: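 DNA repair-defective yeast; compound exposure; growth scored against vehicle controls.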

[2] = NCI Yeast Anticancer Drug Screen. Data for the rad50EPP+ strain (AID 151);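 note: 0% = growth of vehicle-treated control cultures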; conditions: S. cerevisiae rad50 mutant strain, stronger effect = higher value
Procedure, shortened: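 rad50EPP+ yeast treated with test compounds. Readout: growth vs vehicle control.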

[3] = NCI Yeast Anticancer Drug Screen. Data for the mgt1 strain (AID 153); conditions: S. cerevisiae mgt1 mutant growth inhibition, stronger effect = higher value
Procedure, shortened: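 Growth inhibition relative to vehicle controls was scored for the mgt1 yeast strain after compound exposure.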

[4] = NCI Yeast Anticancer Drug Screen. Data for the rad50 strain (AID 155);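 note: 0% = growth of vehicle-only cultures of the same strain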; conditions: S. cerevisiae rad50 strain growth inhibition, stronger effect = higher value
Procedure, shortened: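 Cells are treated with compound, grown, and their growth is then scored against vehicle-only cultures of the same repair-deficient yeast strain.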

[5] = NCI Yeast Anticancer Drug Screen. Data for the mec2-1 strain (AID 157); conditions: S. cerevisiae mec2-1 strain, stronger effect = higher value
Procedure, shortened: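 Growth inhibition is read against vehicle-treated controls after compound exposure of the mec2-1 yeast strain, which is defective in DNA damage repair or cell cycle control.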

[6] = NCI Yeast Anticancer Drug Screen. Data for the rad14 strain (AID 159);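 note: 0% = growth of vehicle-treated control cultures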; conditions: S. cerevisiae rad14 strain growth inhibition, stronger effect = higher value
Procedure, shortened: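 Readout: yeast growth inhibition, referenced to vehicle-only cultures. Strain bears a defined alteration in DNA damage repair.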

[7] = NCI Yeast Anticancer Drug Screen. Data for the sgs1 mgt1 strain (AID 161);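 note: 0% = growth of cultures given vehicle only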; conditions: S. cerevisiae sgs1 mgt1 strain, stronger effect = higher value
Procedure, shortened: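 Growth of a repair-deficient yeast mutant was monitored after compound treatment and expressed as inhibition relative to vehicle-treated cultures.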

[8] = NCI Yeast Anticancer Drug Screen. Data for the CLN2oe strain (AID 163);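 note: 0% = growth of vehicle-only control cultures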; conditions: S. cerevisiae CLN2oe strain, stronger effect = higher value
Procedure, shortened: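 Compound-treated yeast; growth vs vehicle ctrl = % inhibition. Genetically altered strain (cell-cycle control).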

[9] = NCI Yeast Anticancer Drug Screen. Data for the cln2 rad14 strain (AID 165);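 note: 0% = growth equal to vehicle treated cultures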; conditions: S. cerevisiae cln2 rad14 strain, stronger effect = higher value
Procedure, shortened: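 Growth inhibition, relative to vehicle-treated controls, is the read-out. The test organism is a yeast strain with defined genetic alterations, cln2 rad14.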

[10] = NCI Yeast Anticancer Drug Screen. Data for the bub3 strain (AID 167); conditions: S. cerevisiae bub3 mutant strain, stronger effect = higher value
Procedure, shortened: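 Part of a panel of yeast mutants defective in DNA damage repair or cell cycle regulation. Each strain is grown with compound, and inhibition is calculated relative to solvent-treated cultures.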

[11] = NCI Yeast Anticancer Drug Screen. Data for the wt2 strain (AID 169);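 note: 0% = growth of vehicle-treated yeast cultures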; conditions: S. cerevisiae wt2 strain growth inhibition, stronger effect = higher value
Procedure, shortened: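 Compound exposure of yeast; growth compared with vehicle controls; inhibition reported.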

[12] = NCI Yeast Anticancer Drug Screen. Data for the mlh1 strain (AID 171);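 note: 0% = growth of vehicle-treated control cultures of the same strain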; conditions: S. cerevisiae mlh1 strain growth inhibition, stronger effect = higher value
Procedure, shortened: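 Compounds are applied to a genetically altered yeast strain, and its growth is compared with that of vehicle-treated cultures to give percent inhibition.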

[13] = NCI Yeast Anticancer Drug Screen. Data for the sgs1 strain (AID 173);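 note: 0% = growth of vehicle-only control cultures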; conditions: S. cerevisiae sgs1 mutant, stronger effect = higher value
Procedure, shortened: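 Compounds applied to genetically altered yeast; growth compared with vehicle-treated cultures to give % inhibition.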

[14] = NCI Yeast Anticancer Drug Screen. Data for the mlh1 rad18 strain (AID 175); conditions: S. cerevisiae mlh1 rad18 strain growth inhibition, stronger effect = higher value
Procedure, shortened: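 Cells of a genetically altered yeast strain, deficient in DNA damage repair, were treated with compound. Their growth was then compared with that of vehicle-treated cultures to give inhibition.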

[15] = NCI Yeast Anticancer Drug Screen. Data for the rad18 strain (AID 177); conditions: S. cerevisiae rad18 mutant growth inhibition, stronger effect = higher value
Procedure, shortened: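 Compounds are applied to a repair-deficient yeast strain, and growth is compared with that of vehicle-treated cultures to give percent inhibition.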

[16] = NCI Yeast Anticancer Drug Screen. Data for the wt1 strain (AID 149);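 note: 0% = growth of vehicle-treated wt1 cultures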; conditions: S. cerevisiae wt1 strain (SPY 50644) growth inhibition, stronger effect = higher value
Procedure, shortened: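 The wt1 strain was treated with compounds, and growth was compared with vehicle-treated cultures to give inhibition.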

[17] = at 5.0 µM (retest, dose inferred, filed as 0.5)
[18] = at 50.0 µM (retest, dose inferred, filed as 5.0)

Measured: growth inhibition

O=C1CC(=O)c2ccccc21
inactive: [1]; at 1.2 µM -2% | [1]; at 3.7 µM -1% | [1]; at 11.0 µM 3% | [1]; at 33.0 µM 9% | [1]; at 100.0 µM 50% | [2]; at 1.2 µM -3% | [2]; at 3.7 µM -1% | [2]; at 11.0 µM 6% | [2]; at 33.0 µM 18% | [2]; at 100.0 µM 55% | [3]; at 1.2 µM -1% | [3]; at 3.7 µM 0% | [3]; at 11.0 µM 1% | [3]; at 33.0 µM 3% | [4]; at 1.2 µM 4% | [4]; at 3.7 µM 3% | [4]; [17] 3% | [4]; at 11.0 µM -9% | [4]; at 33.0 µM 14% | [4]; [18] 69% | [4]; at 100.0 µM 46% | [5]; at 1.2 µM 1% | [5]; at 3.7 µM 2% | [5]; [17] 1% | [5]; at 11.0 µM 4% | [5]; at 33.0 µM 10% | [5]; [18] 53% | [5]; at 50.0 µM 46.3% | [5]; at 100.0 µM 40% | [6]; at 1.2 µM 0% | [6]; at 3.7 µM 3% | [6]; at 11.0 µM 5% | [6]; at 33.0 µM 12% | [6]; at 100.0 µM 56% | [7]; [17] 3% | [7]; [18] 12% | [7]; at 50.0 µM 59.7% | [8]; at 1.2 µM -9% | [8]; at 3.7 µM -1% | [8]; at 11.0 µM 3% | [8]; at 33.0 µM 1% | [8]; at 100.0 µM 48% | [9]; [17] 0% | [9]; [18] 57% | [10]; at 1.2 µM -2% | [10]; at 3.7 µM -1% | [10]; [17] -4% | [10]; at 11.0 µM 0% | [10]; at 33.0 µM 3% | [10]; [18] 6% | [10]; at 50.0 µM 67.9% | [10]; at 100.0 µM 35% | [11]; at 1.2 µM 0% | [11]; at 3.7 µM 8% | [11]; at 11.0 µM 1% | [11]; at 33.0 µM 5% | [11]; at 100.0 µM 37% | [12]; at 1.2 µM -1% | [12]; at 3.7 µM 0% | [12]; at 11.0 µM 2% | [12]; at 33.0 µM 4% | [12]; at 100.0 µM 65% | [13]; at 1.2 µM -1% | [13]; at 3.7 µM 2% | [13]; at 11.0 µM 6% | [13]; at 33.0 µM 18% | [13]; at 100.0 µM 57% | [14]; [17] 1% | [14]; [18] 12% | [15]; at 1.2 µM -1% | [15]; at 3.7 µM 2% | [15]; at 11.0 µM 7% | [15]; at 33.0 µM 23%
active: [3]; at 100.0 µM 72% | [4]; at 50.0 µM 87.4% | [9]; at 50.0 µM 70.5% | [14]; at 50.0 µM 70% | [15]; at 100.0 µM 74%

Cc1cc(N(CCOS(C)(=O)=O)CCOS(C)(=O)=O)ccc1C=Nc1ccc(-c2csc(-c3ccccc3)n2)c(Cl)c1
-19% (inactive) and 95% (active): [10]; [18]
inactive: [1]; at 1.2 µM 14% | [1]; at 3.7 µM 57% | [16]; at 1.2 µM -26% | [16]; at 3.7 µM -8% | [16]; at 11.0 µM 56% | [3]; at 1.2 µM 13% | [3]; at 3.7 µM 43% | [4]; at 1.2 µM 2% | [4]; at 3.7 µM 28% | [4]; [17] 53% and 4% | [5]; at 1.2 µM -2% | [5]; at 3.7 µM 30% | [5]; [17] 51% and -1% | [6]; at 1.2 µM 4% | [6]; at 3.7 µM 53% | [7]; [17] 20% and 8% | [8]; at 1.2 µM 36% | [8]; at 3.7 µM 37% | [9]; [17] 29% and -6% | [10]; at 1.2 µM 0% | [10]; at 3.7 µM 20% | [10]; [17] 18% and 0% | [11]; at 1.2 µM -4% | [11]; at 3.7 µM 4% | [12]; at 1.2 µM -1% | [12]; at 3.7 µM 25% | [13]; at 1.2 µM 10% | [13]; at 3.7 µM 22%
5% (inactive) and 97% (active): [7]; [18]
active: [1]; at 11.0 µM 90% | [1]; at 33.0 µM 96% | [1]; at 100.0 µM 84% | [16]; at 33.0 µM 98% | [16]; at 100.0 µM 92% | [3]; at 11.0 µM 81% | [3]; at 33.0 µM 98% | [3]; at 100.0 µM 92% | [4]; at 11.0 µM 78% | [4]; at 33.0 µM 96% | [4]; [18] 96% and 94% | [4]; at 50.0 µM 93.2% | [4]; at 100.0 µM 91% | [5]; at 11.0 µM 85% | [5]; at 33.0 µM 97% | [5]; [18] 97% | [5]; at 50.0 µM 97.1% | [5]; at 100.0 µM 92% | [6]; at 11.0 µM 91% | [6]; at 33.0 µM 97% | [6]; at 100.0 µM 91% | [7]; at 50.0 µM 82.8% and 96.2% | [8]; at 11.0 µM 79% | [8]; at 33.0 µM 98% | [8]; at 100.0 µM 92% | [9]; at 50.0 µM 82.8% and 92.5% | [10]; at 11.0 µM 76% | [10]; at 33.0 µM 97% | [10]; at 50.0 µM 81.4% and 94% | [10]; at 100.0 µM 92% | [11]; at 11.0 µM 72% | [11]; at 33.0 µM 97% | [11]; at 100.0 µM 92% | [12]; at 11.0 µM 80% | [12]; at 33.0 µM 97% | [12]; at 100.0 µM 90% | [13]; at 11.0 µM 82% | [13]; at 33.0 µM 97% | [13]; at 100.0 µM 92% | [14]; [18] 95% and 96% | [14]; at 50.0 µM 95.2%
-5% (inactive) and 95% (active): [9]; [18]
86% (active) and 5% (inactive): [14]; [17]
